Compounds without any hit were thinned out: in the full panel of roughly 83,000, 20% have a hit.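 Note: values are percent growth. 100 is the growth of untreated cells, values between 100 and 0 indicate rising inhibition; between -100 and 0 indicates cell death.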 The source made the active and inactive calls. The calls were made as follows: active = growth percent below 10; inactive = the rest.
Experiments:
Test in all cases: NCI-60 one-dose screen, 48 h (100 = growth as untreated, 0 = no growth, -100 = all killed)
HCT-15 colon = settings: 10 µM unless noted
HT29 colon = settings: 10 µM unless noted
SNB-75 CNS = settings: 10 µM unless noted
SNB-19 CNS = settings: 10 µM unless noted
U251 CNS = settings: 10 µM unless noted
PC-3 prostate = settings: 10 µM unless noted
SK-MEL-5 melanoma = settings: 10 µM unless noted
LOX IMVI melanoma = settings: 10 µM unless noted
SK-MEL-28 melanoma = settings: 10 µM unless noted
SK-MEL-2 melanoma = settings: 10 µM unless noted
EKVX NSCLC = settings: 10 µM unless noted
SN12C renal = settings: 10 µM unless noted
UO-31 renal = settings: 10 µM unless noted
TK-10 renal = settings: 10 µM unless noted
A498 renal = settings: 10 µM unless noted
MOLT-4 leukemia = settings: 10 µM unless noted
ACHN renal = settings: 10 µM unless noted
CCRF-CEM leukemia = settings: 10 µM unless noted
CAKI-1 renal = settings: 10 µM
UACC-62 melanoma = settings: 10 µM unless noted

Measured: growth

C=CCOc1ccc(/C(Cl)=N/N=C(\Cl)c2cc(OC)c(OC)c(OC)c2)cc1
inactive: HCT-15 colon 67.3% | HT29 colon 53.2% | SNB-75 CNS 104% | SNB-19 CNS 80.7% | U251 CNS 72.8% | PC-3 prostate 65.1% | SK-MEL-5 melanoma 68.5% | LOX IMVI melanoma 80.5% | SK-MEL-28 melanoma 88.1% | SK-MEL-2 melanoma 71.8% | EKVX NSCLC 88.7% | SN12C renal 84.1% | UO-31 renal 68% | TK-10 renal 96.4% | A498 renal 76.8% | MOLT-4 leukemia 30.8%

O=C(Nc1ccccc1F)Nc1ccccc1Cl
inactive: HCT-15 colon 106% | HT29 colon 91% | SNB-75 CNS 85.7% | SNB-19 CNS 97.1% | U251 CNS 92.3% | PC-3 prostate 108% | SK-MEL-5 melanoma 84% | LOX IMVI melanoma 93.3% | SK-MEL-28 melanoma 96.9% | SK-MEL-2 melanoma 109% | EKVX NSCLC 73.2% | SN12C renal 104% | UO-31 renal 98.2% | TK-10 renal 125% | ACHN renal 90.8% | A498 renal 85.8% | CCRF-CEM leukemia 86.9% | MOLT-4 leukemia 69.3%

COc1ccc(-c2nn(-c3ccc(NC(=O)Nc4ccc(Cl)c(Cl)c4)cc3)cc2-c2ccncc2)cc1Cl
active: HCT-15 colon 7.56% | HT29 colon 6.65% | U251 CNS 0.654% | SK-MEL-5 melanoma -27.5% | LOX IMVI melanoma -0.494% | SK-MEL-2 melanoma -35.5% | CAKI-1 renal 3.8%
inactive: SNB-75 CNS 46.8% | SNB-19 CNS 34.4% | PC-3 prostate 11.3% | SK-MEL-28 melanoma 28.4% | EKVX NSCLC 21.5% | SN12C renal 20.5% | UO-31 renal 16.9% | ACHN renal 14.8% | A498 renal 10.7% | CCRF-CEM leukemia 12.6% | MOLT-4 leukemia 10.5%

Oc1ccccc1/C=N/c1ccccn1
inactive: HCT-15 colon 104% | HT29 colon 114% | SNB-75 CNS 98% | SNB-19 CNS 88% | U251 CNS 99% | PC-3 prostate 91.4% | SK-MEL-5 melanoma 97% | LOX IMVI melanoma 94.4% | SK-MEL-28 melanoma 117% | SK-MEL-2 melanoma 97.8% | EKVX NSCLC 112% | SN12C renal 116% | UO-31 renal 92.1% | ACHN renal 106% | CAKI-1 renal 104% | A498 renal 89.5% | MOLT-4 leukemia 102%

O=C(O)c1cn(C2CC2)c2cc(N3CCN(C(=O)CSc4nc(NS(=O)(=O)c5ccccc5)cc(=O)[nH]4)CC3)c(F)cc2c1=O
inactive: HCT-15 colon 94.9% | HT29 colon 119% | SNB-75 CNS 98.8% | SNB-19 CNS 99.3% | U251 CNS 97.7% | PC-3 prostate 85% | SK-MEL-5 melanoma 94.6% | LOX IMVI melanoma 90.9% | SK-MEL-28 melanoma 98% | SK-MEL-2 melanoma 79.7% | EKVX NSCLC 105% | SN12C renal 98.6% | UO-31 renal 82% | TK-10 renal 118% | ACHN renal 102% | A498 renal 113% | CCRF-CEM leukemia 81%

O=C(Cn1c2ccccc2c2ccncc21)N/N=C\c1ccc2ccccc2c1
inactive: HCT-15 colon 23.8% | SNB-19 CNS 40.5% | SK-MEL-5 melanoma 15.4% | LOX IMVI melanoma 19.4% | SK-MEL-28 melanoma 58.3% | SK-MEL-2 melanoma 63.8% | EKVX NSCLC 55.8% | SN12C renal 19.9% | TK-10 renal 55.1% | A498 renal 85.1% | CCRF-CEM leukemia 50.4% | MOLT-4 leukemia 41.7%
active: HT29 colon -8.93% | SNB-75 CNS 3.82% | U251 CNS -25.9% | UACC-62 melanoma 7.54% | UO-31 renal -28.3% | ACHN renal 4.98%

O=C(NCCNc1nccc(-c2c(-c3cccc(O)c3)nc3sccn23)n1)Nc1cccc(C(F)(F)F)c1
inactive: HCT-15 colon 84.7% | HT29 colon 38.9% | SNB-75 CNS 66.2% | SNB-19 CNS 89.5% | U251 CNS 81.6% | PC-3 prostate 26.7% | SK-MEL-5 melanoma 53.5% | LOX IMVI melanoma 64.5% | SK-MEL-28 melanoma 48.8% | SK-MEL-2 melanoma 54.4% | EKVX NSCLC 91.2% | SN12C renal 70.7% | UO-31 renal 75.2% | ACHN renal 85.1% | CAKI-1 renal 90.3% | A498 renal 111% | CCRF-CEM leukemia 23.1% | MOLT-4 leukemia 59.8%

COc1ccc(OCC(O)CN2CCN(c3ccc(Cl)cc3)CC2)cc1 (stereo unspecified)
inactive: HCT-15 colon 105% | HT29 colon 98.5% | SNB-75 CNS 84.7% | SNB-19 CNS 85.7% | U251 CNS 94.5% | PC-3 prostate 104% | SK-MEL-5 melanoma 84.3% | LOX IMVI melanoma 91.4% | SK-MEL-28 melanoma 114% | SK-MEL-2 melanoma 135% | EKVX NSCLC 97.4% | SN12C renal 105% | UO-31 renal 76% | ACHN renal 101% | CAKI-1 renal 79.9% | A498 renal 82.8% | CCRF-CEM leukemia 113% | MOLT-4 leukemia 107%

O=C(Nc1cccc(-n2ccc3c(NC(=O)c4ccccc4)nccc32)c1)Nc1cc(C(F)(F)F)cc(C(F)(F)F)c1
inactive: SNB-75 CNS 38.7% | SNB-19 CNS 20.5% | PC-3 prostate 11.1% | LOX IMVI melanoma 22.5% | SK-MEL-28 melanoma 35.4% | EKVX NSCLC 19% | SN12C renal 12.7% | UO-31 renal 12.1% | CAKI-1 renal 15.3% | A498 renal 16.4%
active: HCT-15 colon 5.94% | HT29 colon -16.3% | U251 CNS 0.587% | SK-MEL-5 melanoma -82.1% | SK-MEL-2 melanoma -11.9% | ACHN renal 8.65% | CCRF-CEM leukemia -4.29% | MOLT-4 leukemia 7.11%

CSc1ccc(C(=O)C[n+]2cccc(C)c2)cc1
inactive: HCT-15 colon 103% | HT29 colon 99.8% | SNB-75 CNS 90.7% | SNB-19 CNS 97.8% | U251 CNS 101% | PC-3 prostate 96% | SK-MEL-5 melanoma 100% | LOX IMVI melanoma 103% | SK-MEL-28 melanoma 105% | SK-MEL-2 melanoma 110% | EKVX NSCLC 100% | SN12C renal 99.9% | UO-31 renal 97.4% | ACHN renal 112% | CAKI-1 renal 102% | A498 renal 86.7% | CCRF-CEM leukemia 99.8% | MOLT-4 leukemia 97%

Cn1c(I)c(C#C[Si](C)(C)C)c(=O)[nH]c1=O
active: HCT-15 colon -37.6% | HT29 colon -60% | PC-3 prostate 4.88% | LOX IMVI melanoma -69.9% | SK-MEL-28 melanoma -82% | ACHN renal -28.4% | CAKI-1 renal -79% | CCRF-CEM leukemia -61.6% | MOLT-4 leukemia -59.7%
inactive: SNB-75 CNS 75.2% | SNB-19 CNS 100% | U251 CNS 51.5% | SK-MEL-5 melanoma 98.3% | UACC-62 melanoma 11.8% | SK-MEL-2 melanoma 60.7% | EKVX NSCLC 86.5% | SN12C renal 32.8% | TK-10 renal 82.3% | A498 renal 130%

CC/C(=C(\CC)c1ccc(OCCN(CC)CC)cc1)c1ccc(OCCN(CC)CC)cc1
active: HCT-15 colon 6.7% | HT29 colon -0.437% | SK-MEL-5 melanoma -96.4% | LOX IMVI melanoma -5.77% | SK-MEL-28 melanoma -40.5% | SK-MEL-2 melanoma -8.16%
inactive: SNB-75 CNS 39.1% | SNB-19 CNS 62.5% | U251 CNS 24.6% | UACC-62 melanoma 10.9% | EKVX NSCLC 38% | SN12C renal 68.6% | UO-31 renal 24.4% | TK-10 renal 48.6% | ACHN renal 42.5% | A498 renal 43.4% | CCRF-CEM leukemia 38.9% | MOLT-4 leukemia 42.6%

NC(CSC(c1ccccc1)(c1ccccc1)c1ccc(F)cc1)C(=O)O (stereo unspecified)
active: HT29 colon 4.36% | SNB-75 CNS -0.679% | SK-MEL-2 melanoma -30.6% | EKVX NSCLC 7.52% | MOLT-4 leukemia 9.44%
inactive: HCT-15 colon 35.3% | SNB-19 CNS 35.3% | U251 CNS 31.5% | SK-MEL-5 melanoma 15.2% | UACC-62 melanoma 35.5% | LOX IMVI melanoma 46.4% | SK-MEL-28 melanoma 58.8% | SN12C renal 39% | UO-31 renal 25.3% | TK-10 renal 64.8% | ACHN renal 56.8% | A498 renal 58.2% | CCRF-CEM leukemia 11.1%

N#Cc1c(N)nc(Cl)c(C#N)c1C(=O)c1ccccc1
inactive: HCT-15 colon 18.4% | HT29 colon 18.3% | SNB-75 CNS 50% | SNB-19 CNS 31.2% | U251 CNS 30.1% | SK-MEL-5 melanoma 23.1% | UACC-62 melanoma 36.3% | LOX IMVI melanoma 12% | SK-MEL-28 melanoma 11.6% | SK-MEL-2 melanoma 19.4% | EKVX NSCLC 87.8% | SN12C renal 35.7% | UO-31 renal 32.4% | TK-10 renal 48.6% | A498 renal 108% | CCRF-CEM leukemia 10.2% | MOLT-4 leukemia 19.7%

COc1ccc(-c2nnc(SCC(=O)N3CCN(c4cc5c(cc4F)c(=O)c(C(=O)O)cn5C4CC4)CC3)o2)cc1OC
inactive: HCT-15 colon 93.6% | HT29 colon 94.6% | SNB-75 CNS 98.4% | SNB-19 CNS 97.4% | U251 CNS 98.4% | SK-MEL-5 melanoma 99.7% | UACC-62 melanoma 97.7% | LOX IMVI melanoma 81.6% | SK-MEL-28 melanoma 95.2% | SK-MEL-2 melanoma 103% | EKVX NSCLC 102% | SN12C renal 97.6% | UO-31 renal 93.7% | ACHN renal 102% | CAKI-1 renal 97.1% | A498 renal 96.7% | CCRF-CEM leukemia 82.6% | MOLT-4 leukemia 77.4%

Fc1ccc(/C=N/n2c(-c3cc(Cl)cc(Cl)c3Cl)nn(CNc3ccc(Cl)nn3)c2=S)cc1
inactive: HCT-15 colon 110% | HT29 colon 103% | SNB-75 CNS 99.4% | SNB-19 CNS 101% | U251 CNS 90% | SK-MEL-5 melanoma 102% | UACC-62 melanoma 86.7% | LOX IMVI melanoma 96.8% | SK-MEL-28 melanoma 108% | SK-MEL-2 melanoma 98.1% | EKVX NSCLC 104% | SN12C renal 102% | UO-31 renal 89.4% | TK-10 renal 103% | ACHN renal 104% | A498 renal 105% | MOLT-4 leukemia 75.1%
active: CCRF-CEM leukemia -70.4%

COc1ccc(Cl)cc1NC(=O)c1cc2c([nH]1)-c1nc(NC(=O)C(C)(C)C)sc1CC2
active: U251 CNS 9.52%
inactive: HCT-15 colon 49.1% | HT29 colon 59.1% | SNB-75 CNS 50.5% | SNB-19 CNS 44% | SK-MEL-5 melanoma 55.5% | UACC-62 melanoma 81.2% | LOX IMVI melanoma 53.4% | SK-MEL-28 melanoma 94.2% | SK-MEL-2 melanoma 83% | EKVX NSCLC 50.4% | SN12C renal 38.6% | UO-31 renal 58.8% | TK-10 renal 66.6% | A498 renal 79.2% | CCRF-CEM leukemia 52% | MOLT-4 leukemia 58.6%
